Rows were chosen to be rich in hits. Some 31% of all compounds tested hit in one or more screens of this group.
CYP2C9 inh – blocks human cytochrome P450 2C9 | P11712 | CYP2C9 Supersomes, luciferin-H conversion, luminescence | inhibition, % at 5 µM | hit rate 20% among 96,000 | AID 777;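 active means blocking of liver enzyme CYP2C9 beyond about 50% at 5 µM, limit read from the data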
CYP2C19 act – increases human CYP2C19 enzyme activity; P33261; recombinant CYP2C19, luciferin-H EGE luminescence; stronger effect = higher value; 0 = fully inhibited enzyme, 1 = untreated enzyme; activation factor at 5 µM; 96,000 tested, under 10 active; AID 1025;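 active means activation factor of at least 2 at 5 µM in the primary screen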
Target sequence (P33261 whole entry, looked up): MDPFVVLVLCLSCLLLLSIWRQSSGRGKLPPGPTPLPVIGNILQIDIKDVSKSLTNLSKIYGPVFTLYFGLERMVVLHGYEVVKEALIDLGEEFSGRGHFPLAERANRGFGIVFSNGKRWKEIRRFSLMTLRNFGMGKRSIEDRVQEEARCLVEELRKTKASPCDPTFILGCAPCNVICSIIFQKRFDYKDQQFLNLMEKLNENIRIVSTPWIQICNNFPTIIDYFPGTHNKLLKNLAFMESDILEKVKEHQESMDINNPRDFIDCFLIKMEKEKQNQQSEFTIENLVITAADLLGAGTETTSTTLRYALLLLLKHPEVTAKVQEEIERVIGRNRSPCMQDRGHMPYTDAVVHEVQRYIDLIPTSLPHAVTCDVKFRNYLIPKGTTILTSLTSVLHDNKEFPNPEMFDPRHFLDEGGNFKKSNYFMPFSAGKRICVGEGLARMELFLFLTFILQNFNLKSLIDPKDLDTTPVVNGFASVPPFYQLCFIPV
CYP2C9 activ – increases human cytochrome P450 2C9 activity | P11712 | recombinant CYP2C9, luciferin-H conversion, luminescence; stronger effect = higher value; factor 1 = untreated enzyme, 0 = blocked | activation factor at 5 µM | hit rate 1.4% among 96,000 | AID 1024;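 active means activation factor of 2 or more for CYP2C9 at a 5 µM dose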
CYP2C19 inhib – blocks human cytochrome P450 2C19; P33261; CYP2C19 Supersomes, luciferin-H EGE luminescence, 30 min; inhibition, % at 5 µM; hit rate 21% among 96,000;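 active means CYP2C19 inhibition above a set limit at 5 µM in the primary screen, cut at about 50% in these data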
Hits are given with their value.

How did Cc1oc2cc(O)ccc2c(=O)c1Oc1ccccc1 do in these assays?
CYP2C9 inh: inactive; CYP2C19 act: inactive; CYP2C9 activ: 2; CYP2C19 inhib: inactive

What do the screens show for `O=C(CSc1nc2nc(-c3cccs3)cc(C(F)(F)F)c2c(=O)[nH]1)NCc1ccco1`?
CYP2C9 inh: 72.5; CYP2C19 act: inactive; CYP2C9 activ: inactive; CYP2C19 inhib: inactive

How did COc1ccc(CCN2C(=O)CC(N3CCN(S(=O)(=O)c4ccccc4)CC3)C2=O)cc1 (configuration not stated) do in these assays?
CYP2C9 inh: inactive; CYP2C19 act: inactive; CYP2C9 activ: inactive; CYP2C19 inhib: inactive

What do the screens show for `CC1CN(C(=O)C(C)N2C(=O)c3ccccc3C2=O)CC(C)O1` (configuration not stated)?
CYP2C9 inh: inactive; CYP2C19 act: inactive; CYP2C9 activ: inactive; CYP2C19 inhib: inactive

What do the screens show for `CC(C)OC(=O)c1cccnc1N1CCN(c2ccc(F)cc2)CC1`?
CYP2C9 inh: inactive; CYP2C19 act: inactive; CYP2C9 activ: inactive; CYP2C19 inhib: 62.7

Results for Cc1cnnn1-c1ccc(C(=O)CCl)cc1 ?
CYP2C9 inh: inactive; CYP2C19 act: inactive; CYP2C9 activ: inactive; CYP2C19 inhib: inactive

What do the screens show for `C/C(=N\NC(=O)c1csc(C)c1C)c1ccc(Cl)s1`?
CYP2C9 inh: inactive; CYP2C19 act: inactive; CYP2C9 activ: inactive; CYP2C19 inhib: inactive

How did COc1ccc(OC)c(-n2c(SC)nnc2-c2c[nH]c3ccccc23)c1 do in these assays?
CYP2C9 inh: 68; CYP2C19 act: inactive; CYP2C9 activ: inactive; CYP2C19 inhib: 78

How did CCOC(=O)c1cnc2c(c(C)nn2C)c1Oc1ccc(Cl)cc1 do in these assays?
CYP2C9 inh: inactive; CYP2C19 act: inactive; CYP2C9 activ: inactive; CYP2C19 inhib: inactive

Results for COc1ccc(-c2nc(Cn3c(SCc4ccccc4F)nc4ccncc43)c(C)o2)cc1 ?
CYP2C9 inh: 73.3; CYP2C19 act: inactive; CYP2C9 activ: inactive; CYP2C19 inhib: 96.7

Results for O=C(CSC1=NCCS1)Nc1nc2c(s1)CCCC2 ?
CYP2C9 inh: inactive; CYP2C19 act: inactive; CYP2C9 activ: inactive; CYP2C19 inhib: inactive

What do the screens show for `COc1ccc(CN(C(=O)CSc2nnc(-c3ccccc3F)o2)c2ccc(F)cc2)cc1`?
CYP2C9 inh: 76; CYP2C19 act: inactive; CYP2C9 activ: inactive; CYP2C19 inhib: 62

What do the screens show for `O=C(COc1cccc(NC(=O)c2cccc([N+](=O)[O-])c2)c1)c1ccc(Br)cc1`?
CYP2C9 inh: 66; CYP2C19 act: inactive; CYP2C9 activ: inactive; CYP2C19 inhib: inactive

What do the screens show for `COc1cccc(C2c3c(oc4ccc(Cl)cc4c3=O)C(=O)N2c2cc(C)on2)c1OC` (configuration not stated)?
CYP2C9 inh: inactive; CYP2C19 act: inactive; CYP2C9 activ: inactive; CYP2C19 inhib: inactive

How did CC(C)CC(OC(=O)c1cccs1)C(=O)NCC1CCCO1 (configuration not stated) do in these assays?
CYP2C9 inh: 84; CYP2C19 act: inactive; CYP2C9 activ: inactive; CYP2C19 inhib: 58

Results for O=C(CCCN1C(=O)c2ccccc2C1=O)NC1=NCCS1 ?
CYP2C9 inh: inactive; CYP2C19 act: inactive; CYP2C9 activ: inactive; CYP2C19 inhib: inactive

Results for O=C(COc1ccc(Cl)cc1)N1CCN(S(=O)(=O)c2ccccc2)CC1 ?
CYP2C9 inh: inactive; CYP2C19 act: inactive; CYP2C9 activ: inactive; CYP2C19 inhib: 54.8

What do the screens show for `O=C(c1coc2ccccc2c1=O)N1CCN(c2cccc(C(F)(F)F)c2)CC1`?
CYP2C9 inh: 53.0; CYP2C19 act: inactive; CYP2C9 activ: inactive; CYP2C19 inhib: inactive

Results for CCC(CC)c1nc(NCCC(=O)O)c2ccccc2n1 ?
CYP2C9 inh: inactive; CYP2C19 act: inactive; CYP2C9 activ: inactive; CYP2C19 inhib: inactive

How did Cc1cc(C)n(-c2ccc(-n3ccnc3)nn2)n1 do in these assays?
CYP2C9 inh: inactive; CYP2C19 act: inactive; CYP2C9 activ: inactive; CYP2C19 inhib: 99

What do the screens show for `O=C(c1cc(-c2cccs2)on1)N1CCN(c2ccccc2)CC1`?
CYP2C9 inh: 71.7; CYP2C19 act: inactive; CYP2C9 activ: inactive; CYP2C19 inhib: 63.2

What do the screens show for `Cc1nn(Cc2cccc(F)c2)c(C)c1NC(=O)c1ccc(COc2ccccc2Cl)cc1`?
CYP2C9 inh: 65; CYP2C19 act: inactive; CYP2C9 activ: inactive; CYP2C19 inhib: inactive

Results for O=C(CCN1C(=O)c2ccccc2C1=O)Nc1ccc(-c2cn3ccsc3n2)cc1 ?
CYP2C9 inh: inactive; CYP2C19 act: inactive; CYP2C9 activ: inactive; CYP2C19 inhib: inactive

What do the screens show for `Cc1cc(C(=O)CSc2nc3ccccc3[nH]2)c(C)n1C`?
CYP2C9 inh: 60; CYP2C19 act: inactive; CYP2C9 activ: inactive; CYP2C19 inhib: 87

What do the screens show for `O=C(Cn1c(=O)sc2ccccc21)Nc1ccc(S(=O)(=O)N2CCCC2)cc1`?
CYP2C9 inh: 97.5; CYP2C19 act: inactive; CYP2C9 activ: inactive; CYP2C19 inhib: 79.7
